Results on 14 molecules are retold here after paper PMC12136788.

Where a chain is given by its changes, count along the chain named. Whole data set: some 24,000 sequences, median “enrichment r” near 0.99, cut for the highest 2% near 3.7. What follows is part of a selection rich in the highest values, with near analogues and random picks from the rest.

T1: UNK ZnF1-3 (human, UniProt Q9C0B0 31-174)
T1 sequence: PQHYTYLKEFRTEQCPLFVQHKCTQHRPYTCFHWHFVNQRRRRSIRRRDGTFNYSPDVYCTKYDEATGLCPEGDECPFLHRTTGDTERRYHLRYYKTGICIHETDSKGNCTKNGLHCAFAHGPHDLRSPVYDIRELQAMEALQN

B1: chr8:145151508:145151509:+_ENSG00000179091_ENST00000318911|hu_hu|FALSE|FALSE (ssRNA)
RNA: GGGAGUUCUACAGUCCGACGAUCACCUUCCCGCAGUGACACCCCGGUGGGUGGCUCGCAGUAGCCCGUGAGCAGGGAGAAGACGUAGUCCUCACCACCAUGCCUAGCUCGCACGAUGUAGCUGAGGUCAGGGGGCAAUGCUCCCAACAGAGGAUUGAGCAUCA
B2: 35238635_35241177_7885_CDS_ENSMUSG00000029104_ENSMUST00000080036|mouse|control|control (ssRNA)
RNA: GGGAGUUCUACAGUCCGACGAUCCUGGCCCAGCUUGUAGCUCAUGUUGCCUGGCUCCCGCUCUGGGUUGAUCUGCAGCAGCAGCUUGUCAUGGCUGAUAAGAGCACCUGUAGUAGCUGGUAACAGAGAAGGGACAGGAUCCCACAACAGAGGAUUGAGCAUCA
B3: chr8:13020401:13020402:+_ENSMUSG00000031442_ENSMUST00000123811|mus_hu|FALSE|FALSE (ssRNA)
RNA: GGGAGUUCUACAGUCCGACGAUCUGAUUCCGCACCCUGGAGGUCUGGCCAGUGACGGCUACAAGCCGCUGGGAGGGUAGCGUGAGGGGAAUGCAGCCACGCCUGCCUCCACUGUGCUGGGGCUGGGAACCGUGAGGCUGUGAGCAACAGAGGAUUGAGCAUCA
B4: chr9:4385736:4385737:+_ENSMUSG00000041124_ENSMUST00000047173|mus_hu|FALSE|FALSE (ssRNA)
RNA: GGGAGUUCUACAGUCCGACGAUCAUAUUUUGGGUUGGAAAAUUCUUUACUGAGUGUGGGGGGGUGUUGAGGAGGUAUGCAUUGCACAGUAGCAACCUUUUCCCCACCCCAGUUUUGACAACCCAACAUGUCUCCAGACAUCACCAACAGAGGAUUGAGCAUCA
B5: chr2:27535424:27535425:-_ENSG00000115204_ENST00000380044|hu_mus|FALSE|FALSE (ssRNA)
RNA: GGGAGUUCUACAGUCCGACGAUCUUUGGCCCAAUUGUCCUGGGCUGACAUUCCAUUGAGUAUCCCGACCAGUGGGAGAAAGCAGCCUAGGAAACAUGGGGCAAAGCCCCCCUGAUCUAACAACAUCUUCUUCAGUGCAUGCACCAACAGAGGAUUGAGCAUCA
B6: chr2:17897474:17897475:-_ENSG00000163029_ENST00000351948|hu_mus|FALSE|FALSE (ssRNA)
RNA: GGGAGUUCUACAGUCCGACGAUCUAUUGCUUCCAGAAGAGCUGGAACAUGAGGACCAAAUCUUUUUAGUCGAUCAGUUUUACUAUCUUUCAGUUCUUUCAAUUGUCUCUGAUUAUAGUUGAGUGCAUGUCUCACUUCUAUAUCCAACAGAGGAUUGAGCAUCA
B7: 8890394_8891644_3383_CDS_ENSG00000134313_ENST00000427284|human|control|control (ssRNA)
RNA: GGGAGUUCUACAGUCCGACGAUCACCCUCAUGUAGAGGGAGCGGGGGGUACGCCAGUCCUCCAAUACUGAUCUGCUCUCUGGCAGCACGAACAUCUGCAAUAAUUUCCCGUAGUUUGGGAUCUAGGUUUACAGUGCAUGGCAACAACAGAGGAUUGAGCAUCA
B8: chr4:2840174:2840175:+_ENSG00000087266_ENST00000503393|hu_hu|motif|central (ssRNA)
RNA: GGGAGUUCUACAGUCCGACGAUCGAACUACGAUACAGCCAAACAAUGGAAGUUUUUAGCAAUGAACAUGCACAAACGGUACGGCGCACAGCAACAUGAAUAAAUCUCACAGACAUAAUAACGAGCCAAAGAAGCCAGCUGCCACAACAGAGGAUUGAGCAUCA
B9: chr17:56552419:56552420:-_ENSMUSG00000013236_ENSMUST00000086828|mus_mus|mus_mus_mus_hu_False|28_38 (ssRNA)
RNA: GGGAGUUCUACAGUCCGACGAUCAAAAAAUACACUAUUUAAAAAAAAUGAAAUGUCACGGGAUACAGUUACACUGAGAGUUUUAAAAGAAAGCUGGAAAAAAAAUGUUGCCAAAAGUCCCCAGGCUGCAGAGCGGGGAGGAGCCAACAGAGGAUUGAGCAUCA
B10: chr17:56552419:56552420:-_ENSMUSG00000013236_ENSMUST00000086828|mus_mus|mus_mus_mus_hu_False|18_38 (ssRNA)
RNA: GGGAGUUCUACAGUCCGACGAUCAAAAAAUACACUAUUUAAAAAAAAUGAAAUGUCACGGGAUACAGUUACACUGAGAGUUUUAAAAGAAAGCUGGAAAAAAAAUGCAGCCCAGUGGCAGGCAGGGGCAGAGCGGGGAGGAGCCAACAGAGGAUUGAGCAUCA
B11: chr17:56552419:56552420:-_ENSMUSG00000013236_ENSMUST00000086828|mus_mus|mus_mus_mus_hu_False|38_48 (ssRNA)
RNA: B9 RNA with G88A, G92A, C93U, U94A, G95A, U107C, U108A, A112C, A114G, A115U
B12: chr17:56552419:56552420:-_ENSMUSG00000013236_ENSMUST00000086828|mus_mus|mus_mus_mus_hu_False|8_38 (ssRNA)
RNA: GGGAGUUCUACAGUCCGACGAUCAAAAAAUACACUAUUUAAAAAAAAUGAAAUGUCACGGGAUACAGUUACACUGAGAGUUUUAAAAGAAAGCUGGAAAAAAAAUGCAGCCCAGUGUCCCCAGGCUGAGUGCGGAAGAGGAGCCAACAGAGGAUUGAGCAUCA
B13: chr2:61719535:61719536:-_ENSG00000082898_ENST00000401558|hu_mus|FALSE|FALSE (ssRNA)
RNA: GGGAGUUCUACAGUCCGACGAUCGUUUACUACUGUCUUCAAAAAUUUCCAGUGUGCUCUCAAAAAUCUUGGGUAUUGACCUACUAUGUACAUGAUAUUCGAUGCAAUAAUAGCUUUAUUAUCUUUGCCUCUUUUCUGCUCACACAACAGAGGAUUGAGCAUCA
B14: chr2:48026839:48026840:+_ENSG00000116062_ENST00000540021|hu_hu|hu_hu_hu_mus_False|38_78 (ssRNA)
RNA: GGGAGUUCUACAGUCCGACGAUCAUAGUGAGCCACUAGCGUCCUAAAUCUGGAACAAUGGCGAUCAUCCGAAAACUGGCCGAUGAAAAACUUGCCCAGUGAAGUAUCCACAAAGCAAACACCAUACACACGAGUGUGACCAGACAACAGAGGAUUGAGCAUCA

The target in this test is T1, UNK ZnF1-3. Kind of test: nsRBNS (natural sequence RNA bind-n-seq); RBNS binding buffer (assumed for nsRBNS): 25 mM Tris pH 7.5, 150 mM KCl, 3 mM MgCl2, 0.01% Triton X-100, 500 ug/ml BSA, 20 U/ml SUPERase-In, 4 C; UNK is unkempt and MSI1 is Musashi-1; names of the RNAs are library labels; protein concentration not given here; high values mean tight binding.
For the molecule B1, the binding signal is 1.01 enrichment R. In the case of B2, the binding signal came to 1.21 enrichment R. The result for B3 reads 1.36 enrichment R; that for B4, 0.462 enrichment R. In the case of B5, the binding signal is 0.82 enrichment R.

The molecule B6 yielded a binding signal of 0.468 enrichment R. In turn, B7 had a binding signal of 0.796 enrichment R. The molecule B8 came in with a binding signal of 2.12 enrichment R.

B9 yielded a binding signal of 5.83 enrichment R. The molecule B10 showed a binding signal of 5.96 enrichment R.

In turn, B11 had a binding signal of 12.3 enrichment R. Molecule B12 showed a binding signal of 6.02 enrichment R. The result for B13 reads 0.747 enrichment R; that for B14, 1.33 enrichment R.
